Reference: PubChem BioAssay (NCI)
The panel holds about 83,000 compounds, 20% with a hit somewhere; the sample as a whole holds those more often.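 Activity criterion: percent growth below 10, measured after cells in 96-well plates were exposed to a single compound concentration for 48 hours.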 Values without a mark were called inactive. Active and inactive are the calls of the source.

Columns and labels:
Test in all cases: NCI-60 one-dose screen, 48 h (100 = growth as untreated, 0 = no growth, -100 = all killed)
Details in all cases: 10 µM
T-47D breast = test system: T-47D breast
BT-549 breast = test system: BT-549 breast
MDA-MB-435 melanoma = test system: MDA-MB-435 melanoma
MCF7 breast = test system: MCF7 breast
HCC-2998 colon = test system: HCC-2998 colon
KM12 colon = test system: KM12 colon
SW-620 colon = test system: SW-620 colon
HCT-116 colon = test system: HCT-116 colon

SMILES | growth (T-47D breast) | growth (BT-549 breast) | growth (MDA-MB-435 melanoma) | growth (MCF7 breast) | growth (HCC-2998 colon) | growth (KM12 colon) | growth (SW-620 colon) | growth (HCT-116 colon)
Nc1cc(-c2ccncc2)c[nH]c1=O | 114% | 93.5% | 115% | 91% | 116% | 104% |  | 
CC(=O)Nc1ccc(S(=O)(=O)c2ccnc3cc(Cl)ccc23)cc1 | 72.5% |  | 73.9% | 57.8% | 100% |  | 81.8% | 78.7%
NC(CSC(c1ccccc1)(c1ccccc1)c1cccc2ccccc12)C(=O)O (configuration not stated) | 103% |  | 90.9% | 105% | 103% | 91.9% | 97.8% | 85.7%
CCN(CC)CCN1c2nc3ccccc3cc2Sc2cc3ccccc3nc21 | 73.5% |  | -25% (active) | -100% (active) | -99% (active) |  | -29.7% (active) | -45.4% (active)
CC(=O)Nc1ccc(S(=O)(=O)N/N=C(\C)c2ccc(C)cc2C)cc1 | 106% | 111% |  | 88.2% | 101% | 110% | 101% | 102%
O=C1c2ccccc2C(=O)c2c1ccc(C(Br)Br)c2Cl | 22.7% |  | 60% | 2.06% (active) | 87.4% | 47.5% | -23.4% (active) | -62.7% (active)
Cc1cn(-c2cc(F)cc(NC(=O)c3ccc(C)c(Nc4nccc(-c5cccnc5)n4)c3)c2)cn1 | 3.22% (active) | -27.3% (active) |  | 16.8% | 101% | 15.6% | 40.5% | 6.97% (active)
Cc1c2c(nn1C(=O)c1nn(-c3ccc(Cl)cc3)cc1O)-c1ccccc1CC2 | 1.65% (active) |  | 34.3% | 12.4% | 9.3% (active) | 29.5% | 32.4% | 7.08% (active)
NC1=NC(c2ccccc2)C2=C(N1)/C(=C/c1ccccc1)CCC2 (configuration not stated) | 93.1% |  | 36.8% | 38.6% | 48.5% |  | 72.8% | -53.1% (active)
O=C(CC(CC(=O)c1ccccc1)c1ccccc1O)c1ccccc1 | 83% |  | 99.1% | 89.3% | 105% | 99.8% | 96.7% | 88.5%
CCCN(CCC)C(=O)[C@H](CC)[C@@H]1CC[C@@H](C)[C@@H]([C@H](C)[C@@H](O)[C@@H](C)C(=O)[C@H](CC)C2O[C@]3(C=C[C@@H](O)[C@]4(CC[C@@](C)([C@H]5CC[C@](O)(CC)[C@H](C)O5)O4)O3)[C@H](C)C[C@@H]2C)O1 (some centres not stated) | 11.1% |  | 3.17% (active) | -15.3% (active) | 4.75% (active) | 19.9% | 9.23% (active) | 6.43% (active)
O=C1c2ccccc2C(=O)c2c1ccc(C(Br)Br)c2[N+](=O)[O-] | -36.2% (active) |  | 81.5% | -40% (active) | 82% | 49.9% | -23.6% (active) | -63.9% (active)
C=CCSC(CC)(CC)C(=O)NC | 102% |  | 109% | 94.6% | 102% | 104% | 103% | 94%
CN(C)CCCSc1ccccc1NC1=C(Cl)C(=O)C(Nc2ccccc2SCCCN(C)C)=C(Cl)C1=O | -42.8% (active) |  | 92.1% | -50% (active) | 103% | 80.2% | -34.3% (active) | 4.82% (active)
CC1=NN(C(=O)c2nn(-c3ccc(Cl)cc3)cc2O)C(=O)C1 | 48.5% |  | 59.8% | 52.4% | 54.1% | 49% | 46.3% | 28.5%
Clc1ccc(C2=NN=C3C(Cc4ccccc4)=Nc4ccccc4N3C2)cc1 | 95% |  | 73% | 88.7% | 68.5% | 63.6% | 91.8% | 53.1%
COc1cc(C2CC(c3ccccc3)=NN2C(C)=O)cc(OC)c1OC (configuration not stated) | 34.1% |  | -29.4% (active) | 14.6% | 49.7% | 18.4% | 19.1% | 19.3%

SMILES | growth (T-47D breast) | growth (BT-549 breast) | growth (MDA-MB-435 melanoma) | growth (MCF7 breast) | growth (HCC-2998 colon) | growth (KM12 colon) | growth (SW-620 colon) | growth (HCT-116 colon)
CSc1nc2c(c(=O)n1C)CN(Cc1ccccc1)C(=O)CN2 | 95% |  | 60% | 89.6% | 85.4% | 85.7% | 95.7% | 92.6%
Cc1ccc(NCCN(C)CC(C)O)c2c(=O)c3ccc(Cl)cc3sc12 (configuration not stated) | 49.7% |  | -49% (active) | 17.4% | 18% | 43.7% | -46.4% (active) | -48.8% (active)
Nc1cc(Br)c(-c2nn3c(CCC(=O)c4nc5ccccc5[nH]4)nnc3s2)c(Br)c1 | 88% |  | 90.5% | 87.5% | 104% | 96.4% | 112% | 77.9%
O=C(O)c1ccc(-n2cc(CNc3ccc(Oc4ccccc4)cc3)c(-c3ccccc3)n2)cc1 | 75% |  | 94.2% | 85.4% | 120% | 80.3% | 99.4% | 88.5%
CCOC(=O)C(C)(c1ccccc1)c1ccccc1 | 99.1% |  | 106% | 99.6% | 109% | 96.4% | 105% | 102%
COc1ccc2c(c1)C(=O)/C(=C/c1ccc([N+](=O)[O-])o1)O2 | -46.9% (active) |  | -72.5% (active) | -18.7% (active) | -78.5% (active) | -80.3% (active) | -60.4% (active) | -44.9% (active)
Clc1nc2ccc(Br)cc2cc1-c1nc2ccccc2[nH]1 | 104% |  | 102% | 42.5% | 108% | 90.7% | 89.7% | 77.8%
CN(C)CCN(Cc1ccccc1)c1ccc2ccccc2n1 | 86.3% |  | 94.4% | 86.7% | 97.5% | 101% | 91.8% | 90.4%
CN(C)CCOc1ccccc1NC1=C(Cl)C(=O)C(Nc2ccccc2OCCN(C)C)=C(Cl)C1=O | -37.6% (active) |  | 86.4% | -53.9% (active) | 101% | 93.6% | -50% (active) | -75.3% (active)
COc1ccc2cc(-c3nc4ccccc4s3)c(Cl)nc2c1OC | 91.2% |  | 110% | 92.9% | 105% | 101% | 93.8% | 108%
COc1ccc(C2CC(c3cc(OC)c(OC)c(OC)c3)=NN2)cc1 (configuration not stated) | 51.7% |  | 19.9% | 10.2% | 79.3% | 15.1% | 48% | 53.3%
COc1ccc(NC(=O)C2CC3C=CC2C3)c([N+](=O)[O-])c1 (configuration not stated) | 98.1% |  | 102% | 101% | 103% | 105% | 110% | 120%
COc1ccc(-c2cc(-c3ccccc3)nc(SCCCC(=O)NO)n2)cc1 | -1.07% (active) |  | -3.03% (active) | -5.14% (active) | -16.6% (active) | 17.3% | 2.34% (active) | 3.36% (active)
O=S(=O)(O)c1ccc(Cl)cc1 | 97.8% |  | 109% | 91.4% | 98.9% | 99.2% | 101% | 98.4%
CN(C)CCCOc1ccc(OCCCN(C)C)c2c1C(=O)c1ccccc1C2=O | -5.61% (active) |  | 3.12% (active) | 8.41% (active) | 16.7% | 6.87% (active) | 3.12% (active) | 8.36% (active)
Clc1nc2ccccc2cc1Cn1nnc(Cc2ccccc2)n1 | 26.1% |  | 65.3% | 45.8% | 81.3% | 66.3% | 86.6% | 35.1%
